Screens deposited in PubChem by several laboratories.
Autofluor counter: compound fluorescence in toxin protease inhibitor counterscreen | compound autofluorescence counterscreen, microsphere flow cytometry; hits give high values | fluorescence intensity (test concentration not listed) | 360,000 tested, 3.1% active | AID 624483; in the data active = fluorescence intensity above about 16000; inconclusive = no clear call, values can overlap the other calls
BoNT-F LC inh: inhibitors of Botulinum neurotoxin F light chain protease; Multiplex microsphere protease cleavage assay, flow cytometry; inhibition, % at 10 µM; 360,000 tested, 0.22% active; in the data active = inhibition above about 35%, passing the limit was not always enough; inconclusive = no clear call, values can overlap the other calls; also: plate controls were buffer without enzyme for full effect and enzyme alone for no effect
Anthrax LF prot: inhibitors of Bacillus anthracis lethal factor protease; P15917; multiplex microsphere protease cleavage assay, LF; inhibition, % at 10 µM; 360,000 tested, 0.12% active; AID 588501; also: plate controls were buffer without enzyme for full effect and enzyme alone for no effect
BoNT-A LC inh2: inhibitors of Botulinum neurotoxin A light chain protease | multiplex microsphere protease substrate cleavage, flow cytometry | AID 588499 | inhibition, % at 10 µM | 360,000 tested, 0.17% active; also: plate controls were buffer without enzyme for full effect and enzyme alone for no effect
TcdB GH inh: TcdB glycohydrolase inhibition. P18177. TcdB glycohydrolase enzymatic assay, plate reader. inhibition, % at 9.99 µM. 350,000 tested, 0.24% active. AID 652162; in the data active = inhibition above about 10%
* hit, by the source's call; ? = inconclusive; · = no result given. The sample as a whole holds a higher share of hits than the screen did. Rule as the data show it, unless noted: active = inhibition above about 30%; inconclusive = no clear call, values can overlap the other calls; inactive = below that.

SMILES	Autofluor counter	BoNT-F LC inh	Anthrax LF prot	BoNT-A LC inh2	TcdB GH inh
O=C(C[C@H]1C[C@H]2c3cc(NC(=O)Nc4ccc(C(F)(F)F)cc4)ccc3O[C@H]2[C@H](CO)O1)NCCc1ccccc1	·	·	·	·	0
Cc1nnc(-c2cnn(-c3ccccc3)c2N)n1Cc1ccc(F)cc1	19393*	0	-9	?	·
Cc1cccc(NC(=O)c2cc(NC(=O)CCCC(=O)O)ccc2Cl)n1	23857*	-7	-10	-2	·
CC(C)(C)c1ccc(-c2n[nH]c(=S)n2C2CCCC2)cc1	22762*	0	-4	?	·
O=C(Nc1ccccc1)[C@@H]1[C@@H](CO)[C@@H]2Cn3c(cccc3=O)[C@@H]2N1CC1CC1	·	·	·	·	-3
O=C(CCn1cnc2ccccc21)N/N=C/c1ccc(O)cc1	2147	-2	0	0	14*
CCN(CC)C(=O)CSc1nc2ccccc2c(=O)n1OC(C)C	17014*	-3	-6	-2	·
C/C=C/c1ccc([C@H]2[C@@H](CO)N(C(C)=O)C23CN(C(=O)c2ccc(F)cc2)C3)cc1	·	·	·	·	-1
O=C(c1ccco1)N1CCCC(c2nc3c(nnn3Cc3cccc(Cl)c3)c(=O)[nH]2)C1 (stereo unspecified)	6247	14	0	-1	0
Cc1ccc(N=Cc2cc(Cl)cc(Cl)c2O)nc1	2526	35*	-1	4	0
CCOC(=O)c1ccc(NC(=O)CSc2nnnn2CCCO)cc1	22895*	-3	-1	-1	·
CCCCCCNC(=O)CCNC(=O)c1cc(OC)c(OC)c(OC)c1	22280*	0	1	0	·
C=CCn1c(-c2cccn(Cc3ccccc3)c2=O)n[nH]c1=S	21465*	-6	-3	-6	·
C[C@@H]1CN([C@H](C)CO)C(=O)c2cc(NC(=O)Cc3ccccc3)ccc2O[C@H]1CN(C)Cc1ccccc1	·	·	·	·	0
C=CCn1c(SC)nc2sc3c(c2c1=O)CCc1ccccc1-3	2256	1	0	0	-8
CCOc1ccc(-c2c(C#N)c(N)nc3sc(C(=O)c4ccccc4)c(N)c23)cc1	4289	2	8	10	0
C[C@H]1CN([C@@H](C)CO)C(=O)CCCn2nncc2CO[C@@H]1CN(C)Cc1ccccc1C(=O)O	·	·	·	·	0
Cc1noc(C)c1S(=O)(=O)Nc1ccc2c(c1)C(=O)N([C@H](C)CO)C[C@H](C)[C@H](CN(C)Cc1ccncc1)O2	·	·	·	·	-1
Cc1ccc(S(=O)(=O)Cc2ccc(C(=O)NCCCN3CCN(C)CC3)o2)cc1	23094*	-4	-2	?	·
Cc1nn(-c2ccccc2)c(C)c1C(=O)Nc1nnc(-c2ccco2)o1	20671*	0	0	0	·
CNC[C@@H]1Oc2ccc(NS(=O)(=O)c3ccc(OC)cc3)cc2CC(=O)N([C@@H](C)CO)C[C@H]1C	·	·	·	·	1
COc1cccc(OC)c1C(=O)N1CCN(c2c(Cc3ccccc3)c(C)nc3ncnn23)CC1	26771*	-15	-7	-13	1
Cc1nn(-c2ccccc2)c(C)c1C(=O)OCC(=O)N1CCN(S(=O)(=O)c2ccccc2)CC1	21834*	1	-3	?	·
COCC(=O)Nc1ccc2c(c1)OC[C@@H](C)N(C(=O)Cc1ccccn1)C[C@@H](C)[C@@H](OC)CN(C)C2=O	·	·	·	·	0
CC(=O)Nc1cccc(OCC(=O)Nc2ccccc2)c1	7096	-3	-14	0	·
SMILES	Autofluor counter	BoNT-F LC inh	Anthrax LF prot	BoNT-A LC inh2	TcdB GH inh
Cc1cc2nnc(SCC(=O)N3C(C)CCCC3C)n2c(N)n1 (stereo unspecified)	22651*	-2	-7	?	·
O=C(Nc1ccc(Cl)cc1Cl)c1n[nH]c(Cn2cncn2)n1	20568*	-3	3	?	·
COC(=O)C1=CN(Cc2ccc(OC)cc2)C=C(C(=O)OC)C1c1cc(OC)c(OC)c(OC)c1	3899	41*	-2	-2	·
Cc1ccc(C(=O)Nc2ccc(S(=O)(=O)N3CCc4ccccc43)cc2)o1	23775*	-3	-7	?	·
CCCCN(C)CCNC(=O)c1c[nH]c2ccc(S(=O)(=O)N(CC)CC)cc2c1=O	20963*	6	1	4	·
Oc1ccc(/C=N/N2CCN(c3ccccn3)CC2)cc1	6289	-6	0	-2	13*
C[C@H](CO)N1C[C@H](C)[C@@H](CN(C)S(=O)(=O)c2cn(C)cn2)OCc2ccccc2-c2c(n(C)c3ccccc23)C1=O	·	·	·	·	0
COc1ccc(CSc2nnc(SCc3ccc([N+](=O)[O-])cc3)s2)cc1	23671*	-3	0	1	·
Clc1ccc(COn2c(-c3ccc(Cl)cc3)nc3ccccc32)cc1	21296*	-7	0	?	·
CCOC(=O)c1c(NC(C)=O)sc2c1CCC(C=O)=C2Sc1ccccc1	7887	40*	41*	50*	0
O=C(C[C@H]1C=C[C@H](NC(=O)CCN2CCCCC2)[C@H](CO)O1)Nc1ccccc1	·	·	·	·	-1
C[C@H](O)C#Cc1cnc2c(c1)C(=O)N([C@H](C)CO)C[C@H](C)[C@H](CN(C)C(=O)CC1CC1)O2	·	·	·	·	0
O=C(Nc1ccccc1)N1CCc2ccccc21	3179	1	-2	1	·
CNS(=O)(=O)c1cccc(C(=O)NCC(c2cccs2)N(C)C)c1 (stereo unspecified)	22234*	3	-8	2	·
O=C(c1ccccc1Cl)N1CCN(c2ccccn2)CC1	3893	4	-3	-1	·
Cc1noc(C)c1CSc1nc2ccccc2c(=O)n1-c1ccc(Cl)cc1	22121*	4	0	?	·
COCCN1CCn2c(nc3cc(NC(=O)Cn4nc(C)c5ccccc5c4=O)ccc32)C1	4333	?	-5	1	1
CC(Nc1ccc(Cl)c(Cl)c1)C(=O)NN (stereo unspecified)	4127	?	6	?	-2
Cc1nc(N)sc1-c1csc(N(C)c2ccc(O)cc2)n1	23793*	-6	-1	0	0
COc1ccc(-c2cc(-c3ccc(OC)cc3)nc(-c3ccc4c(c3)NC(=O)CO4)c2)cc1	23016*	-3	-4	-2	·
CS(=O)(=O)N(CC(=O)N1CCC(C(N)=O)CC1)c1ccc(Oc2ccccc2)cc1	2980	-7	0	-1	·
FC(F)(F)c1cc(C(F)(F)F)c2ccc(N3CCN(c4ncccn4)CC3)nc2n1	23511*	-4	-6	-4	-1
Cc1nn2c(c1-c1ccc(Cl)cc1)N=C(c1ccco1)CC2c1ccccc1 (stereo unspecified)	22364*	3	-1	6	-2
CO[C@@H]1CN(C)C(=O)c2cc(NC(=O)CC(F)(F)F)ccc2OC[C@H](C)N(C(C)=O)C[C@H]1C	·	·	·	·	-1
O=C(CN1C(=O)CSc2ccccc21)Nc1ccccc1C(=O)N1CCOCC1	22009*	2	-1	3	·
SMILES	Autofluor counter	BoNT-F LC inh	Anthrax LF prot	BoNT-A LC inh2	TcdB GH inh
CN1CCN(C(=O)[C@H]2[C@H](CO)[C@H]3Cn4c(ccc(-c5cccnc5)c4=O)[C@H]3N2CC2CC2)CC1	·	·	·	·	0
O=C1N(Cc2cccc(Cl)c2)C[C@@H]2C[C@@H](c3cccc4cccnc34)N3CCC[C@@]123	24208*	1	-10	2	-1
Cc1nc2ncnn2c(N2CCC(C(=O)NC3CCCC3)CC2)c1Cc1ccccc1	11151	1	-1	0	4
CNC(=O)C1CC(=O)N(Cc2ccc(OC)c(OC)c2)C(=Nc2ccc(OC)cc2)S1 (stereo unspecified)	2904	1	-6	0	·
C[C@@H]1CN([C@H](C)CO)C(=O)CCCn2cc(nn2)CO[C@H]1CN(C)Cc1cccc(C(F)(F)F)c1	·	·	·	·	-2
COc1ccc(CN(C)C[C@@H]2Oc3c(NS(=O)(=O)c4ccc(F)cc4)cccc3C(=O)N([C@H](C)CO)C[C@@H]2C)cc1	·	·	·	·	-1
COCc1nnc(NC(=O)CSc2ccc(C)cc2)s1	9697	-11	-9	-1	·
